# Assay results reported in PubChem BioAssay (NCI).
# The panel holds about 79,000 compounds, 15% with a hit somewhere; the sample as a whole holds those more often. A number with no mark means an inactive call. Active and inactive are the calls of the source. Cut-off read from the data, not from the text of the source: active = growth inhibition above about 70%; inactive = the rest. Where a SMILES comes first, the peptide text is derived from it. [ ]: non-standard residue; d: D form. The star is where a group is joined. Cbz = O=C(OCc1ccccc1)*; Nva = CCC[CH](N)C(=O)O
# Key:
# [1] = NCI Yeast Anticancer Drug Screen. Data for the rad50 strain (AID 155);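 note: 0% = growth of vehicle-only cultures of the same strain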; conditions: S. cerevisiae rad50 strain growth inhibition; at 50.0 µM; hits give high values
# How it was run: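 Readout: growth inhibition relative to vehicle-treated cultures. Compound exposure was carried out in a genetically defined yeast strain deficient in DNA damage repair.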
# [2] = NCI Yeast Anticancer Drug Screen. Data for the mec2-1 strain (AID 157); conditions: S. cerevisiae mec2-1 strain, at 50.0 µM, hits give high values
# How it was run: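 Mutant yeast (mec2-1) grown with compound; growth inhibition relative to vehicle control reported.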
# [3] = NCI Yeast Anticancer Drug Screen. Data for the sgs1 mgt1 strain (AID 161);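 note: 0% = growth of cultures given vehicle only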; conditions: S. cerevisiae sgs1 mgt1 strain, at 50.0 µM, hits give high values
# How it was run: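 Growth of a repair-deficient yeast mutant was monitored after compound treatment and expressed as inhibition relative to vehicle-treated cultures.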
# [4] = NCI Yeast Anticancer Drug Screen. Data for the cln2 rad14 strain (AID 165);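 note: 0% = growth equal to vehicle treated cultures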; conditions: S. cerevisiae cln2 rad14 strain, at 50.0 µM, hits give high values
# How it was run: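 Readout is yeast growth inhibition versus vehicle-treated controls, using a strain with cln2 and rad14 alterations exposed to compound.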
# [5] = NCI Yeast Anticancer Drug Screen. Data for the bub3 strain (AID 167); conditions: S. cerevisiae bub3 mutant strain, at 50.0 µM, hits give high values
# How it was run: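 Readout: yeast growth inhibition, expressed relative to vehicle-only wells. The test organism is a mutant strain from a panel with lesions in DNA repair or checkpoint genes.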
# [6] = NCI Yeast Anticancer Drug Screen. Data for the mlh1 rad18 strain (AID 175); conditions: S. cerevisiae mlh1 rad18 strain growth inhibition; at 50.0 µM; hits give high values
# How it was run: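 Genetically defined yeast (DNA repair-deficient) exposed to compounds; growth inhibition determined relative to vehicle.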
Compound,growth inhibition [1],growth inhibition [2],growth inhibition [3],growth inhibition [4],growth inhibition [5],growth inhibition [6]
CC1=CC(=O)N(NC(N)=O)C1=O,-11.4%,-2.9%,-9.5%,-27.9%,-16.4%,2.15%
COc1cccc(/C(C#N)=N/NC(=O)c2nc[nH]c2C)c1,9.5%,8.9%,19.8%,10.9%,13.1%,8.95%
COC(=O)C1CC(=O)c2cc(OC)ccc2C1 (configuration not stated),-1.85%,2.8%,-7.7%,6.05%,-7.75%,-27.1%
COc1cc(NC(=O)Nc2cccc(C(C)=O)c2)c(OC)cc1Cl,-10.5%,11%,0.75%,-14.4%,6.35%,-9.15%
CCOc1ccccc1N=Nc1c(C)nn(C(=S)SC)c1OCC,22.5%,18.4%,26.4%,30.2%,14%,39.2%
COc1ccc(C2=C(OC(=O)N(C)C)c3cccn3-c3cc(Cl)ccc3S2)cc1,-7.3%,2%,1.7%,-1.85%,-0.1%,-5.95%
CCC1c2c(cc(=O)[nH]c2O)C(=O)N1C (configuration not stated),9.5%,-4.75%,3.95%,-9.15%,-0.8%,0.55%
CNC(=O)Nc1cc2c3c(c1)CCCN3CCC2,-16.8%,-36.6%,-9.45%,-15.8%,-9.55%,-8.3%
CCOC(=O)C1=C(c2ccccc2)N=c2ccccc2=S1C (configuration not stated),7.25%,-2.3%,18.1%,-3.35%,5.1%,20.4%
O=c1cc(C=Nc2cccc(Br)c2)[nH]c(=S)[nH]1,-4.4%,-17.4%,-15.4%,-24.8%,-10.1%,-10%
CC(C)CCOC(=O)C1C(=O)CC(c2ccccc2)C1c1ccccc1 (configuration not stated),11.1%,3.5%,-6.35%,-0.15%,6%,6.25%
O=[N+]([O-])c1ccc(/C(=C/c2ccc(Cl)cc2Cl)S(=O)(=O)C(Cl)Cl)o1,98.3% (active),98.8% (active),99.1% (active),99.1% (active),98.2% (active),98% (active)
CCOc1c(N=Nc2ccccc2C)c(C)nn1C(=S)SC,-1.2%,-2.2%,-15.4%,23.8%,-19.4%,15.7%
O=C(Cc1ccccc1)c1c[nH]c2c(O)ccc(O)c12,-15.1%,-9.25%,-12.3%,-49.1%,-13.9%,-8.45%
CCCCCC(=O)N1SC(NC(=O)OC)=Nc2ccccc21,63.5%,47.5%,64.8%,84.3% (active),90.6% (active),83.5% (active)
CC(=O)c1ccc(C)cc1C,27.9%,4.35%,15.3%,2.65%,15.4%,2.95%
CN1C(=O)CC(NC(=O)CNC(=O)c2ccccc2)C1=O (configuration not stated),19.5%,16%,23.1%,21.1%,2.7%,29.4%
N#CC(c1ccccc1)N(C(N)=O)c1ccccc1 (configuration not stated),-3.15%,8.5%,8.05%,-2.85%,6.4%,4.2%
C=C1CCc2ccccc2C1=O,23.4%,-4%,4.25%,-5.55%,7.15%,13.6%
c1ccc(CC2CCCC(Cc3ccccc3)N2)cc1 (configuration not stated),-1.25%,-16.4%,-5.55%,-49.3%,16.1%,5.1%
Nc1ncc2ncn(C3CCC(CO)O3)c2n1 (configuration not stated),-6.9%,-10.1%,-22.2%,-4.65%,-10.8%,-6.45%

Compound,growth inhibition [1],growth inhibition [2],growth inhibition [3],growth inhibition [4],growth inhibition [5],growth inhibition [6]
Nc1ncnc2nc(I)[nH]c12,-1.45%,1.25%,-4.55%,-6.75%,26.7%,7.3%
CCCC(NC(=O)OCc1ccccc1)C(=O)NC(CCSC)C(N)=O (configuration not stated) (Cbz-[Nva]-Met-NH2; configuration not given here),28.2%,-5.35%,-5.95%,5.6%,-4.6%,-27.9%
O=C1C=CC2(CC=CCC2)CC1 (configuration not stated),5.25%,-8.4%,-1.6%,-23.4%,-11.8%,0.55%
N#Cc1ncn(CCO)c1N,8.7%,-22.4%,3.3%,3.9%,-3.95%,-43.5%
CCN(CC)CCNc1cc(OC)c(N)c2cccnc12,14.2%,19.9%,-2.7%,-6.75%,46.6%,40.4%
O=C(O)/C=C/c1ccccc1Br,20.8%,3.5%,12.7%,8.3%,-8.7%,-17.4%
CSc1ncc(CO)c(Nc2ccc(F)cc2)n1,-12.7%,8.7%,-16.4%,-20%,-14.9%,-23.4%
CC1(C)CC(O)=CC(=O)N1,15.9%,-5.75%,-3.85%,11.7%,10.3%,4.45%
C1COC2(C1)CCCO2,21.6%,-0.5%,-27.2%,3.5%,23.2%,-2.95%
Cc1cn(C2CC(O)C(CO)C2C)c(=O)[nH]c1=O (configuration not stated),-7.45%,-11.8%,-17.2%,5.4%,-11.8%,-24.9%
S=C1NNC(=S)NN1,43.7%,29.8%,39.9%,37.9%,49.9%,62.7%
COc1ccc2c(c1)OC[C@@H]1c3cc(O)c(OCc4ccccc4)cc3O[C@]21C,9.9%,40.8%,10.3%,53.5%,21.7%,-26%
CC12CCC(CC1C(=O)O)C2 (configuration not stated),19.4%,16.3%,24.9%,22.1%,9.75%,15.3%
CS(=O)(=O)C(C#N)c1nc2ccccc2nc1Cl (configuration not stated),-20.6%,-17.7%,-53.1%,-9.6%,-42%,-30.6%
CCOC(=O)C(Nc1cc([N+](=O)[O-])ccc1C(=O)OC)(OC)C(=O)OCC,13.2%,15.4%,34.1%,0.95%,1.15%,27.4%
N#CN1CC[C@@H]2CC3(CCC2C1)OCCO3 (some centres not stated),17.6%,4.3%,0.3%,-4.45%,-18.4%,1.5%
Cc1cc(NC(=O)C(=O)CC(=O)c2ccc(Cl)s2)no1,-51.3%,4.95%,-8.55%,-56.4%,-6.7%,-2.6%
N=C(N)c1cccc(NC(=O)CCc2ccccc2)c1,-7.3%,-14.6%,-17.8%,-29.1%,0.95%,1.9%
O=C(/N=C/c1c(O)c2ccccc2oc1=O)NC1CCCCC1,-16.1%,-9.2%,-25.9%,0.65%,-17.6%,-5.8%
C=C1C(=O)OC2C1C(OC(=O)/C(=C/C)COC(C)=O)CC1(CO1)C1C(OC(=O)/C(=C/C)CO)C=C(C)C21 (configuration not stated),-20.6%,-19%,-21.1%,1.55%,-41.1%,-8.05%
CCc1nc(N)nc(N)c1-c1ccc2nn(-c3ccccc3)[n+]([O-])c2c1,4.25%,10.8%,20%,14.8%,14%,4.85%
